The values that follow come from the OligoGym collection.
Also: reference of the scale not given here.

The first test deals with KRI1. In words: pooled miR-30 sensor sort-seq; sequence = guide strand. The following applies: shRNA.
On to TTGAGCTCTTCCTGCTTCTTTG, for which the sensor-assay potency score (higher = more potent) is -1.32. The sequence TTCTTCAACAAGGAGAGCGTTT came in with a sensor-assay potency score (higher = more potent) of -0.767. On the same count and under the same terms, the figure for ATGTCCTCGTAGTCCAGCCGGT is -1.51; for TACTTTCCGCAGCTTCTCCAGC it is -0.735; for TACAGGGGCTTCCTCTTCCTGT it is -0.817.

The sequence TTCTTTAGGGAGCACCACCGGT showed a sensor-assay potency score (higher = more potent) of -1.34. Still for that read-out and setting: the figure for TTCCTCCACATAACTTTGCGAC is -0.99; for TTTGTTGAGGATGTAATCCCGC it is -0.152.

A further test has as its target KRT2. The description is as above. The following applies: shRNA.
Sequence TATCTTGATCTCTTTCAGGCTG showed a sensor-assay potency score (higher = more potent) of 0.155. On the same count and under the same terms, next, TTGGTGTCAGTGACACTCTGAT: -0.228. On the same count and under the same terms, next, TTCTGCAGTGAGCCCATCCAGA: -1.13.

Regarding TTTTGATCTGCTCACGCTCTTG, the sensor-assay potency score (higher = more potent) is -1.42. In turn, TTTGATGAAATGGTGCTGCTTG displayed a sensor-assay potency score (higher = more potent) of 0.566. Sequence TACACTGCTTCTTCACATGTGC returned a sensor-assay potency score (higher = more potent) of 0.0185. The same measure, in the same setting: the figure for TTGCACATTCTTACACTGCTTC is 0.204.

Regarding TTTCAGAAACTCAATTTCCTGG, the sensor-assay potency score (higher = more potent) is -0.272. The same measure, in the same setting: the figure for TTGGACTGCAACTCCACCTTTA is -0.149; for TTGATCTCCGGCTTCCACCAGA it is -0.146. On the same count and under the same terms, next, TAAACCTCCAACACCACCAGGG: 0.275; TTCACATTCTGGATCTCTGGGT: 0.038.

A further test concerns the target KRT33B. The description is as above. The following applies: shRNA.
TCGATCTGCACCACCAGCCTGG: the sensor-assay potency score (higher = more potent) was -0.584. The same measure, in the same setting: the figure for ATTGTCGATCTGCACCACCAGC is -1.36; for TTCTGAAGTCATCTGCAGCCAG it is -0.402; for TTTCCAGAGAGTATCGCAGGTT it is 0.0223. On the same count and under the same terms, the figure for TTTTCACATGCATTGGTGGTGG is 0.0181; for ATACTGATTCCTGGTCTCGTTC it is -1.38. On the same count and under the same terms, next, TTGGTTCTGAAGTCATCTGCAG: 0.243; TTTTCCAGAGAGTATCGCAGGT: 0.0207. TAGGACTGCAGCTGCTCCGAGC: the sensor-assay potency score (higher = more potent) was -1.39. Same read-out and setting: next, TTGTCAGAGAGGCAGAACTGGC: -1.76. On to TTGTCGATCTGCACCACCAGCC, for which the sensor-assay potency score (higher = more potent) is -0.512. The sequence TTCTCAGACTTGCTGCACAGGA showed a sensor-assay potency score (higher = more potent) of -1.16. The same measure, in the same setting: next, TCCGTCTGGTACTTGGTTCTGA: -0.6. In the case of TGGTTCTGAAGTCATCTGCAGC, the sensor-assay potency score (higher = more potent) is -1.53.

In another test the target is KRT75. The test is described as above. The following applies: shRNA.
Regarding ATAGGCAGCATCTACGTCCTTT, the sensor-assay potency score (higher = more potent) is -0.0293. Same read-out and setting: the figure for TATTGTGCTTTGACCTCGGCGA is -0.108; for TTAATAGACACATTCCAGGGAG it is 0.363. Same read-out and setting: the figure for TTAATTTCATCTTCGTACCTGA is 0.609; for TTGTGCTTTGACCTCGGCGATG it is -1.35. Same read-out and setting: the figure for TTTCACATGTGTAACAGACGGG is 0.696.
